# High-throughput results from PubChem.
# The list is not random: actives were taken first. Their share in the collection is about 2.8%.
# KDM5B inh – KDM5B demethylase inhibition | Q9UGL1 | KDM5B demethylase, FDH-coupled NADH fluorescence (FDH is formaldehyde dehydrogenase) | Potency, µM (doses to about 57.7 µM), usual class: inhibitors | 220,000 compounds, 2.6% hits | AID 1347165; note: potency is the fitted concentration of half-maximal effect; 0% is about no effect; nearly all actives have a fitted effect of over 70% in size
#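 qHTS format, multiple compound concentrations. Buffer 50 mM HEPES pH 7.5/0.01% Tween-20; 200 nM KDM5BΔAP final; 10 min compound preincubation; substrate-mix levels 12.5 µM peptide, 25 µM α-KG, 0.25 mM NAD⁺; 30 min RT; ΔRFU.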
# SNCA expr inh – SNCA gene expression inhibition; Potency, µM (titrated, usually from 57.2 µM), inactives show at the top dose activity change, negative = inhibition, actives largely listed as inhibitors; HEK-293 SNCA-luciferase knock-in, luminescence, 24 h; 140,000 compounds, 0.17% hits;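 note: potency is the fitted concentration of half-maximal effect; plate controls were DMSO cells for no effect and cell-free wells for full effect; nearly all actives have a fitted effect of over 45% in size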
# IP6K1 inhibitor – blocks human inositol hexakisphosphate kinase 1 | Q92551 | IP6K1 kinase, ADP-Glo luminescence, 2 h; hits give low values | 140,000 compounds, 0.81% hits | activity change, % (series mostly up to about 58 µM) | AID 1645851; in the data active = activity change below about -25%; note: % is set by controls: 0 for no effect and ±100 for the full control effect
#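 ADP-Glo luminescence measures ADP made by human IP6K1 during a 2 h RT reaction with ATP/IP6 (mix at 1.3 mM/130 uM); top library doses 57.5 and 19.1 uM final.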
# HEK293 viab – reduces viability of HEK-293 SNCA reporter cells; HEK-293-SNCA-luc viability, GF-AFC fluorescence, 24 h; Potency, µM (titrated, usually from 57.1 µM), for the others: at the top dose activity change, negative = cytotoxicity, actives largely listed as cytotoxic; 150,000 compounds, 0.12% hits; AID 1671193;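 note: potency is the fitted concentration of half-maximal effect; 0% = DMSO-treated cells and -100% = medium-only wells without cells; nearly all actives have a fitted effect of over 30% in size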
#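 HEK-293-SNCA-luc cells (1500/well) plated 24 h, then exposed 24 h to a dilution series; GF-AFC added 30 min at 37C, fluorescence 405/540 nm; normalised to medium-only and DMSO wells, Hill fit.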
# Numbers without * were called inactive; i = inactive; ? = inconclusive; / = no result given; ! = not confirmed by another sample; [ ] = dose if it differs, or a comment. Unless noted, calls come from the whole dose curve; as a rule, active = well fitted curve in the direction sought with a large enough effect; inconclusive = small, poorly fitted or top-dose-only effect, or another doubt; inactive = no such curve, though single readings can be large; an effect the other way counts as inactive or inconclusive.
SMILES,KDM5B inh,SNCA expr inh,IP6K1 inhibitor,HEK293 viab
COc1ncccc1-c1nccc2c(=O)cc(-c3cccnc3)oc12,35µM*,53%[87.6 µM],-12,-11%[87.6 µM]
N#CC1CCN(C(=O)C2CCCN(c3nc4ncccc4o3)C2)CC1 (centres undefined),32µM*,42%[87.6 µM],11,11%[87.6 µM]
O=C1CC2(CCN(CC3CC3)CC2)Oc2cc(Cl)ccc21,?,60%[87.6 µM],0,-6%[87.6 µM]
CC(C)NC(=O)c1cn2cc(-c3ccccc3)sc2n1,/,14%[87.6 µM],-13,-9%[87.6 µM]
O=C(c1ccccc1Cl)N1CCc2c(nc3cc(-c4ccccc4)[nH]n3c2=O)C1,35µM*,-13%,14,4%
CCCN1C(=O)c2[nH]nc(-c3ccccc3O)c2C1c1ccc(OC)c(OC)c1 (centres undefined),i,/,/,/
CNC(=O)c1ccc(Nc2ncc(C(F)(F)F)c(NCc3nccnc3N(C)S(C)(=O)=O)n2)cc1,/,21µM*,-4,?
CCN(C)C(=O)CCc1c(C)nn(-c2cccc(C)c2)c1Oc1ccc(F)cc1F,32µM*,-11%,-16,-9%
CCCNC(=O)NCC1c2cc(OC)c(OC)cc2CCN1C(=O)NC(C)C (centres undefined),22µM*,-6%,16,3%
COc1ccc(OC)c(NC(=O)Cn2c(-c3ccc(Cl)cc3)nc(C)c(CCO)c2=O)c1,25µM*,28%,-4,-3%
CCOc1ccc2c(n1)CCN(C(=O)Nc1ccc(C)c(C)c1)C2,i,161%,10,7%[12.5 µM]
COc1cccc(CCNC(=O)c2c(C)noc2-c2ccc3c(c2)OCO3)c1,14µM*,5%,4,-1%
CCS(=O)(=O)c1ncc(Cl)c(C(=O)Nc2c(C(=O)Nc3cccc(C)c3)oc3ccccc23)n1,i,19%,-5,-6%
O=C1COc2ccc(-c3cn[nH]c3)nc2CN1Cc1ccc(C(F)(F)F)cc1,i,-5%[87.6 µM],-18,-17%[87.6 µM]
CN(C(=O)[C@@H]1CCCN1c1ccnc2ccnn12)c1ccccc1,/,/,-12,/
COc1cccc(-n2nc(C(=O)O)cc2-c2ccc(C3CCCCC3)c(Cl)c2)c1,/,/,-38*,-15%
Cc1ccc2nc(C3CCCN(Cc4cccc(-c5cccs5)c4)C3)[nH]c(=O)c2c1 (centres undefined),?,?,21,3%
O=C(Cc1cccc(F)c1)NCc1nnc2cc(-c3nc(C4CC4)no3)ccn12,28µM*,-23%,-6,12%
O=C(Cn1ccn2nc(-c3ccc(F)cc3)c(CO)c2c1=O)NCc1ccccc1Cl,28µM*,-4%,3,18%
O=C(COc1ccccc1)N1CCCC2(C1)Nc1cccnc1NC2=NCc1ccccc1 (centres undefined),?,-8%,5,-1%
CCCc1ccc(S(=O)(=O)NC2CCN(c3ccc(=O)n(CC4CC4)n3)CC2)cc1,28µM*,?,6,-6%
COCC(=O)N1CCN2C(=O)c3cc(-c4ccc5c(c4)OCO5)ccc3NC(=O)[C@H]2C1,?,22%[87.6 µM],-4,2%[87.6 µM]
CC(=O)Nc1ccc(NC(=O)COc2cc(O)c3c(=O)cc(-c4ccccc4)oc3c2)cc1,i,/,/,/
O=C(c1ccccn1)N1CCC(Cc2ccc(COc3ccncc3)cc2)CC1,/,-22%,6,-2%
CN1CC(=O)N(C2CCCC2)Cc2c(NCCc3ccc(Cl)cc3)ncnc21,/,-27%,10,-26%
SMILES,KDM5B inh,SNCA expr inh,IP6K1 inhibitor,HEK293 viab
Cc1ccc([S+](=O)([O-])N2CCC(C(=O)N3CCC(N4CCOC4=O)CC3)CC2)cc1,/,22%,-5,6%
O=C(Nc1noc2ccccc12)c1ccc(Br)o1,i,/,/,/
COc1ccccc1-c1cc2[nH]ccc2c(C(=O)NCc2c(C)cc(C)[nH]c2=O)n1,i,-10%[87.6 µM],13,-11%[87.6 µM]
CCc1noc(-c2ccn3c(CNC(=O)Cc4c[nH]c5ccccc45)nnc3c2)n1,?,0%,13,-7%
N#Cc1cccc(-c2ccnc(N[C@H]3CO[C@H]4[C@@H]3OC[C@@H]4NC(=O)N3CCOCC3)n2)c1,32µM*,-17%,-6,8%
Cc1ccsc1C(=O)N1CCCn2cc(-c3cccc(C#N)c3)nc21,14µM*,67%,0,8%
Cc1ccc(S(=O)(=O)c2nc(-c3cccs3)oc2SC(C)C)cc1,?,20%,-6,2%
COc1cccc(-c2cc(C(=O)NCc3cccnc3)c3c(c2)N(C)CCO3)c1OC,35µM*,14%[87.6 µM],-18,-27%[87.6 µM]
Cc1cc(CNC(=O)c2cc(-c3cccnc3)cc3c2OCCN3C)no1,?,-8%[87.6 µM],-24,-12%[87.6 µM]
CCCNC(=O)NNC(=O)C(CC)c1ccccc1 (centres undefined),i,/,/,/
O=C(c1cccc2[nH]ccc12)N1CC(Oc2ccc(-c3nc(-c4ccccc4)no3)cc2)C1,11µM*,-6%,4,?
CCCc1nc(C)c2c(=O)[nH]c(-c3cc(S(=O)(=O)N4CCN(CC)CC4)ccc3OCC)nn12,/,?,-13,27µM*!
O=C(NCc1cccnc1)c1nc(-c2ccccc2)cc2[nH]ccc12,35µM*,-12%[87.6 µM],-8,-5%[87.6 µM]
Cc1ccc(CN2CCc3nc(C(=O)Nc4ccccc4)oc3CC2)cc1,35µM*,59%[87.6 µM],10,-11%[87.6 µM]
COc1ccc(-c2cc3c(=O)n(CCNC(=O)c4ccc(F)c(F)c4)ccn3n2)cc1,?,97%,-1,-2%
Oc1ccc(-c2nc(C3CC3)nc3c2CN(Cc2ccc(OC(F)(F)F)cc2)CC3)cc1,i,9%,6,6%
COCCNC(=O)C1(C)CN(Cc2ccccc2)Cc2ccc(N3CCOCC3)nc21 (centres undefined),32µM*,-9%[87.6 µM],8,-23%[87.6 µM]
Cc1cn2nc(C(=O)NCc3ccc(Br)cc3)cc2c(N2CCCC2)n1,28µM*,-26%,-2,6%
CC12C(=O)OC(=O)C1(C)C1CCC2O1 (centres undefined),/,3.5µM*,/,?
COc1cc(F)ccc1-c1cc(C(=O)NCc2cccnc2)c2c(c1)ncn2C,35µM*,-8%[87.6 µM],-4,-2%[87.6 µM]
Cc1cc(C(=O)N2CCN(S(=O)(=O)c3c(F)cccc3F)CC2)c(C)n1Cc1cccs1,i,/,/,/
CC(C(=O)NCc1ccco1)n1cnc2c1c(=O)n(C)c(=O)n2C (centres undefined),i,/,/,/
Cc1cc(N2CCCN(c3nccc(-c4c(C)nn(C)c4C)n3)CC2)ccn1,28µM*,-29%,0,10%
CC(C)c1noc(-c2cccn3c(CNC(=O)c4cc(F)ccc4Cl)nnc23)n1,22µM*,5%,1,-15%
COc1ccc(C2(C(=O)N3c4ccccc4CC3c3noc(C4CCOCC4)n3)CC2)cc1 (centres undefined),i,135%,4,-10%
O=c1c2cc(-c3ccc(F)cc3)nn2ccn1CC(O)c1ccc2c(c1)OCO2 (centres undefined),32µM*,9%,0,2%
Cc1ccc2c(C(=O)NCc3ccc(Cl)cc3Cl)cnn2c1,?,146%[87.6 µM],-2,0%[87.6 µM]
COc1cc(C)cc(C(C(=O)O)N2CCN(c3cnccn3)CC2)c1OC (centres undefined),28µM*,-25%,28,7%
